A selection: hits, their analogues and other compounds. The true share with any hit is near 2.2%.
CF NFkB block = inhibitors of PAF-induced NF-kB signaling, primary screen, cell-based, GFP fluorescence, uHTS | inhibition, % at 5 µM | KKLEB NF-kB-GFP reporter, GFP fluorescence overnight | actives 0.86% (n = 360,000);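 active = at least 50% inhibition at 5 µM, scaled per plate between neutral and stimulator controls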;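 also: PAF is a Pseudomonas aeruginosa culture filtrate used as stimulus; plate controls were PAF-stimulated DMSO wells for no effect and unstimulated DMSO wells for full effect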
KKLEB cytotox = cytotoxicity in KKLEB CF airway cells, primary screen, cytotoxicity control for CF NF-kB inhibitor project, cell-based, uHTS, fluorescence assay plates | KKLEB CF airway cells viability, ATPlite luminescence, overnight; active compounds read low; cells stimulated with P. aeruginosa culture filtrate | activity change (cytotoxicity), % at 5 µM | actives 0.36% (n = 360,000);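 active = corrected activity change at or below -50% at 5 µM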
C8 TRAIL sens = viability loss with TRAIL in NB7+C8 cells, primary screen, TRAIL sensitizer project, cell-based, ATPlite luminescence. inhibition (viability loss, TRAIL sensitization), % at 10 µM. actives 1% (n = 360,000). AID 624354, 2012;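 active = compounds causing at least 50% loss of cell viability in the single-dose screen, relative to plate controls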
PPC-1+TRAIL kill = compounds killing PPC-1 cancer cells with TRAIL present, primary screen, TRAIL potentiator project, ATPLite luminescence, uHTS; PPC-1 cells + TRAIL, ATPLite viability luminescence; cell killing (% activity), % at 4 µM or 5 µM; actives 0.41% (n = 220,000); AID 1443, 2008;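 active = cell killing above 50% in the first pass at 4 µM, then a duplicate retest at 5 µM averaging 50% or more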;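 also: plate controls were cells with TRAIL plus DMSO for no effect and medium-only wells lacking cells for full effect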
iPSC survival up = enhancers of single-cell hiPSC survival, primary screen, ATPlite luminescence; 100% = ROCK inhibitor wells, 0% = DMSO; survival enhancement, % at 20 µM; actives 0.044% (n = 360,000); AID 602274, 2012; in the data active = survival enhancement above about 18%;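 also: cells exposed to compounds for 16 hours before the ATP read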
HIF-2a block = HIF-2a reporter inhibitors, primary screen, luminescence, 786-0 RCC cells | inhibition, % at 18.8 µM | AID 624352, 2012 | 786-0 RCC cells HIF-2a reporter, luciferase luminescence, overnight | actives 0.72% (n = 360,000);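 active = inhibition of the luminescence signal of 40% or more relative to plate controls, in a single-dose primary screen at 18.75 µM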
PPC-1 tox = cytotoxicity in PPC-1 cells, confirmation, cytotoxicity control for TRAIL apoptosis potentiator project, cell-based, ATP content luminescence. shares compounds with PPC-1+TRAIL kill. PPC-1 viability, ATPlite luminescence, overnight. cytotoxicity, % at 5 µM. actives 50% (n = 1,200);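 active = reconfirmed compounds whose average cytotoxicity reaches 50% or more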;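 also: 0% = DMSO-treated cells and 100% = wells holding medium but no cells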
Active calls of the source: *; nt = no result given.

SMILES	CF NFkB block	KKLEB cytotox	C8 TRAIL sens	PPC-1+TRAIL kill	iPSC survival up	HIF-2a block	PPC-1 tox
CN(C)c1ccc(/C=C2\SC(=O)N(CCc3nnc(N)s3)C2=O)cc1	-20	-45	81*	65*	-1	58*	68*
O=C(Nc1nc2ccc(F)cc2s1)c1ccccn1	nt	nt	nt	60*	nt	nt	62*
COc1ccc(S(=O)(=O)N2CCN(C(=O)c3ccccc3Cc3ccccc3)CC2)cc1OC	-18	14	-14	nt	-1	13	nt
O=C(O)c1ccc(/C=C/c2nc3ccccc3c(=O)[nH]2)cc1	-15	9	4	nt	-1	29	nt
Cc1cccc(NC(=O)c2cnc3ccccn3c2=O)c1	-39	-6	70*	60*	-4	-50	59*
Cc1cc(NC(=O)c2ccc(S(=O)(=O)N3CCOCC3)cc2)nc2c1c(=O)oc1ccccc12	nt	nt	nt	5	nt	nt	nt
CCOC(=O)c1sc(-c2ccc(OC)cc2)cc1N	-3	10	6	17	-3	-341	9
COc1ccc(-c2cc(=Nc3ccc(C(=O)O)cc3)c3cc(C)ccc3o2)cc1	-32	-16	47	12	-1	-218	17
O=c1[nH]c(Nc2ccccc2Cl)cc2ccccc12	2	-14	-14	nt	2	-114	nt
Cc1ccc(NC(=O)c2cccc3ccccc23)cc1	-12	3	8	nt	2	-216	nt
O=C(O)C1CCCCC1C(=O)NCCc1ccccc1 (configuration not stated)	6	19	-5	8	-1	-10	6
COCCOC(=O)CSc1ncccc1-c1nc2cc(C)c(C)cc2[nH]1	9	-14	65*	57*	-1	-154	59*
Cc1ccc(-c2nc(-c3ccccn3)no2)cc1Cl	-6	-67*	87*	88*	-4	77*	88*
COc1ccc(S(=O)(=O)c2cnc3ccccc3n2)cc1	16	0	3	20	1	11	nt
CCn1c(C)cs/c1=N\S(=O)(=O)c1ccccc1	8	-7	-18	nt	-1	-14	nt
O=C(CCCc1ccccc1)c1ccc2c(c1)OCCO2	-10	-57*	87*	80*	-6	66*	84*
CC(=O)c1ccc(Nc2nc(C(C)N)cs2)cc1 (configuration not stated)	4	-10	-1	nt	0	-1	nt
CCOC(=O)c1cc2sccc2n1CC(=O)Nc1ccc(OC)c(OC)c1	-11	0	6	9	-2	14	7
COc1ccc(C2=NS(=O)(=O)N(C)C(C(=O)N3CCc4ccccc4C3)=C2)cc1OC	-4	0	9	nt	1	20	nt
COC(=O)c1nc2ccc(N3CCOCC3)cc2c(C)c1C(=O)OC	-10	-2	63*	46	-1	-174	49
COc1ccc(-c2cn3c(n2)CCC3)cc1	-5	4	11	21	-2	-168	nt
Cc1ccc(-c2cc(C(=O)N/N=C\c3cnn(C)c3C)c3ccccc3n2)cc1C	-10	-1	46	53*	-4	-156	45
COc1ccc2sc(NC(=O)c3ccco3)nc2c1	-1	-4	68*	53*	-4	-67	59*
Cc1ccccc1Nc1nc(N)c2ccccc2n1	22	-25	63*	58*	-1	-107	54*
c1cncc(-c2nc3cc4ccccc4cc3[nH]2)c1	-24	4	66*	61*	-3	-262	66*
SMILES	CF NFkB block	KKLEB cytotox	C8 TRAIL sens	PPC-1+TRAIL kill	iPSC survival up	HIF-2a block	PPC-1 tox
Cc1cccnc1NC(=O)c1ccc([N+](=O)[O-])o1	11	-4	-6	5	3	1	nt
COc1ccc(-c2nc(CCl)cs2)cc1	-2	-4	4	1	-1	-126	4
CCCc1ccc(-c2cc(C(=O)N/N=C/c3ccc([N+](=O)[O-])o3)c3ccccc3n2)cc1	-4	-51*	86*	77*	-6	-109	76*
COc1ccc2oc(C(=O)Nc3nc4ccccc4[nH]3)c(C)c2c1	7	-23	69*	59*	-1	-337	54*
O=C(ONC1=NCCCCC1)c1c(F)cccc1F	17	-10	41	17	3	15	nt
COc1cccc(CNC(=O)c2cccc(S(=O)(=O)N3CCN(C)CC3)c2)c1	-37	14	4	nt	0	4	nt
CCOc1cc(C(=O)OCC(=O)c2c[nH]c3ccccc23)ccc1OCC(=O)N1CCOCC1	-3	5	-2	-5	-1	15	-13
O=C(/C=C\Nc1ccccn1)c1ccccc1	1	-4	56*	55*	-3	-12	54*
C/C(=N\NC(=O)COc1ccc(C(C)(C)C)cc1)c1ccccc1	1	-4	-11	-2	-2	-38	nt
Cc1ccc(-c2nc3cc(N)ccc3o2)cc1	-14	-9	70*	63*	-2	-75	61*
CCOC(=O)c1c(N)sc(C(=O)Nc2ccc3c(c2)OCO3)c1C	14	-33	78*	71*	-8	23	77*
O=C(Nc1ccc2c(c1)OCO2)Nc1ccc2c(c1)OCO2	4	0	23	25	-4	-214	13
Cc1ccc(/C=N/Nc2cc(C)nc(NCc3ccccc3)n2)cc1	4	-2	17	-2	1	-37	nt
Cc1ccc2nc(NC(=O)c3cccs3)sc2c1	1	-15	61*	52*	-5	-82	54*
O=C(Nc1nsc(-c2ccccc2)n1)c1cccs1	0	-1	51*	25	-4	-171	34
O=C(Nc1nccs1)c1ccc(-c2ccc(Cl)cc2)o1	-52	-36	81*	60*	-1	-357	61*
COc1cccc(C(=O)Nc2ccc(NC(=O)C(C)(C)C)cn2)c1	6	-10	77*	71*	-2	-21	73*
O=C(N=Nc1c(O)[nH]c2ccccc12)c1ccc2c(c1)OCO2	-30	-47	91*	92*	-6	-158	91*
c1ccc(-c2cn3c4c(sc3n2)CCCC4)cc1	-28	-58*	85*	82*	-3	19	83*
CCN1/C(=C\c2ccc3cc(C)ccc3[n+]2CC)Sc2cc(C)c(C)cc21	-65	-12	21	39	-4	14	nt
